Shown are actives, neighbours in structure and some others; about 28% of the full set was active somewhere.
CYP2C9 inhib: blockers of cytochrome P450 2C9 activity – biochemical, luminescence, ADME assay, primary screen | P11712 | CYP2C9 Supersomes, luciferin-H conversion | inhibition, % at 5 µM | 20% of 96,000 active | AID 777, 2007;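 active = blocking of liver enzyme CYP2C9 beyond about 50% at 5 µM, limit read from the data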
CYP2C9 act: human CYP2C9 activators, primary screen, biochemical, luminescence; 1.4% of 96,000 active; AID 1024, 2008; activation factor at 5 µM; recombinant CYP2C9, luciferin-H conversion; hits give high values; factor 1 = untreated enzyme, 0 = blocked; Cytochrome P450 2C9 (Homo sapiens), P11712;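 active = activation factor of 2 or more for CYP2C9 at a 5 µM dose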;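 note: 0 = sulfaphenazole-blocked wells and 1 = vehicle-only wells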
DAT uptake mod: changed hDAT dopamine uptake under cocaine IC80, either direction, primary screen, cocaine antagonist project, cell-based, LLC-PK1 hDAT, [14C]-dopamine uptake, MLSMR; LLC-PK1 hDAT cells, [14C]-dopamine uptake with cocaine IC80; actives deviate in either direction; 1.3% of 110,000 active; Sodium-dependent dopamine transporter (Homo sapiens), Q01959; B-score at 10 µM;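 active = Z score or B-score, a plate-position-corrected score, falls beyond the plate's 99.7% confidence bounds, in either direction; inactive = both scores lie inside the 99.7% bounds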;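 note: scored against the spread of the other compound wells on the same plate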
CYP2C19 activ: human CYP2C19 activators, primary screen, biochemical, luminescence. recombinant CYP2C19, luciferin-H EGE luminescence; hits give high values; 0 = fully inhibited enzyme, 1 = untreated enzyme. activation factor at 5 µM. AID 1025, 2008. 96,000 tested, under 10 active;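 active = activation factor of at least 2 at 5 µM in the primary screen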;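 note: 0 = wells with 2.5 mM tranylcypromine and 1 = vehicle-only wells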
Target sequence (P33261 whole entry, looked up): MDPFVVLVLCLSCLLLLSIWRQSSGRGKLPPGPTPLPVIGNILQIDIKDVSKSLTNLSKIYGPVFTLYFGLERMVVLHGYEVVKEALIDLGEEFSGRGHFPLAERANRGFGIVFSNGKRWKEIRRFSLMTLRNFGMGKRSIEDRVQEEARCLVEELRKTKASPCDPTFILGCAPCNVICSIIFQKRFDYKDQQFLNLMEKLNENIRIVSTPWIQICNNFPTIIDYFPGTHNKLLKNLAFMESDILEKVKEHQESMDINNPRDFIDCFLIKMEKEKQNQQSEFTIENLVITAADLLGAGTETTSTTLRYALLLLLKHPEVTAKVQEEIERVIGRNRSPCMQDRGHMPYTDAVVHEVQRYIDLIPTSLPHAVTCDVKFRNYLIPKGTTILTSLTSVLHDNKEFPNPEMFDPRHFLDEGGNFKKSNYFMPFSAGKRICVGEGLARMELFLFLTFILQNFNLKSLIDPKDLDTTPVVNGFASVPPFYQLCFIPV
CYP2C19 inhib: blockers of cytochrome P450 2C19 activity – biochemical, luminescence, ADME assay, primary screen; 21% of 96,000 active; AID 778, 2007; P33261; CYP2C19 Supersomes, luciferin-H EGE luminescence, 30 min; inhibition, % at 5 µM;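 active = CYP2C19 inhibition above a set limit at 5 µM in the primary screen, cut at about 50% in these data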;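 note: plate controls were negative control wells for no effect and 2.5 mM tranylcypromine positive control for full effect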
D1 mod: D1 CRE-luciferase signal change, two-sided – cell-based, HEK293 D1, dopamine EC30, D1 allosteric modulator project, primary screen. D(1A) dopamine receptor (Homo sapiens), P21728. dopamine EC30 potentiation; actives deviate in either direction. B-score at 10 µM. 5.9% of 58,000 active. AID 641, 2007;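 active = luminescence count or its row- and column-corrected plate score outside the 99.7% band of the plate's sample wells, on either side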
Active calls of the source: *; · = no result given.

SMILES	CYP2C9 inhib	CYP2C9 act	DAT uptake mod	CYP2C19 activ	CYP2C19 inhib	D1 mod
CCOc1ccc(CC(=O)NNC(=S)Nc2ccccc2)cc1Br	72.3*	0.3	2.03	0.5	53.2*	·
COc1ccccc1C(=O)NCCCN1CCCC1=O	-6.4	1.1	0.344	1.1	-5.4	-0.0373
Cc1nnc(SCCn2c(Br)nc3c2c(=O)n(C)c(=O)n3C)s1	8.1	0.9	-0.0107	0.2	80.2*	0.0224
Cc1nc2ccc(-c3ccccc3)cc2o1	1.1	1	0.819*	0.9	8.9	-0.00708
O=C(NN1C(=O)C2C(C1=O)C1C=CC2C12CC2)c1ccncc1 (stereo not drawn)	27.5	0.7	-0.155	0.5	52.1*	·
CCn1cc(S(=O)(=O)CC(=O)N2CCc3ccccc32)c2ccccc21	·	·	-0.667	·	·	0.474
CCOC(Cn1c(CCCO)nc2ccccc21)OCC	-9.4	1.1	0.0175	0.9	9.3	·
Cc1cccc(-c2noc(CCC(=O)NCC3CCCO3)n2)c1 (stereo not drawn)	-12.5	1.1	·	0.4	59.9*	·
C#CCNC(=O)C1=C[C@@H](C2CCCCC2)C[C@@H](OCCCCO)O1	·	·	-0.453	·	·	·
Cc1cccc(N2C(=O)CC(Sc3nc(C)cc(C)n3)C2=O)c1 (stereo not drawn)	15.1	0.8	0.692	0.6	39.8	·
Cc1ccc(P(=Nc2ccccc2)(N2CCOCC2)N2CCOCC2)o1	22.9	0.8	-0.101	1	4.5	0.997
Cc1noc(/C=C/N(C)C)c1S(=O)(=O)N1CCCC(C(=O)NCc2cccs2)C1 (stereo not drawn)	67.9*	0.3	-0.0254	0.7	30.4	0.456
Cc1cccc(-c2noc(CCCC(=O)N3CCOCC3)n2)c1	-35.6	1.4	-0.169	0.5	52.1*	·
CCC(=Nc1ccc(N)cc1)C1=C(O)C(C(=O)OC)C(C)(C)CC1=O (stereo not drawn)	28.7	0.7	0.0432	0.8	20.6	0.225
COc1cc(C(=O)Nc2ccncc2)cc(OC)c1OC	85.9*	0.1	1.25	0	98.3*	0.253
Cc1cc(NC(=O)c2cccc(S(=O)(=O)N3CCOCC3)c2)c2ccccc2n1	-15.4	1.2	0.00472	1	3.1	-0.411
COCCN1C(=O)N[C@@H](c2cccs2)C(C(C)=O)=C1C	·	·	-0.0156	·	·	·
CC1=C(C(=O)NCc2ccccc2)C(c2cccs2)n2ncnc2N1 (stereo not drawn)	3.9	1	-0.235	0.9	7.0	0.0141
CCOC(=O)c1cnn(-c2nc(-c3ccccc3F)cs2)c1C(F)(F)F	28.7	0.7	-0.021	0.8	15.9	·
C[C@H]1CC[C@@]2(O[C@H](CCO)C[C@@H](O)[C@@H]2O)O1	·	·	-0.277	·	·	·
COc1ccc(NCc2nnc(SCC(=O)c3ccc(OC)cc3)o2)cc1	-100.9	2*	0.152	0.8	22.4	·
Cc1ccc2[nH]c(=O)c(CN(CC3CCCO3)C(=O)c3ccncc3)cc2c1 (stereo not drawn)	84.3*	0.2	0.902	0	97.8*	0.572
CCOc1c(OC)cccc1C1CC(=O)Nc2cc3c(cc21)OCCO3 (stereo not drawn)	69.7*	0.3	-0.0895	0.1	93.9*	0.468
COc1ccc(CNC(=O)C2=C(C)C(=O)OC23CCC(C)CC3)cc1 (stereo not drawn)	25.4	0.7	-2.07	0.5	54.8*	·
CCc1nnc(NC(=O)CSc2nc(-c3ccc(OC)cc3)ns2)s1	71.6*	0.3	-0.074	0.7	31.4	·
SMILES	CYP2C9 inhib	CYP2C9 act	DAT uptake mod	CYP2C19 activ	CYP2C19 inhib	D1 mod
O=C(Cn1c(=O)oc2cc(S(=O)(=O)N3CCCCC3)ccc21)N1CCc2ccccc21	-68.7	1.7	·	1.1	-11.8	·
O=S(=O)(NCCSCc1c(Cl)cccc1Cl)c1ccc2c(c1)OCCO2	·	·	0.177	·	·	·
O=C(C1=C[C@@H](c2ccc(Br)cc2)C[C@@H](OCCCCO)O1)N1CCN(Cc2ccccc2)CC1	·	·	0.425	·	·	·
COc1ccc(-n2c(Cc3cccn3C)nnc2SCC(=O)Nc2ccc(C(C)=O)cc2)cc1	15.4	0.8	0.0949	1	1.3	-0.0281
COc1ccc(CCN2C(=O)c3[nH]nc(-c4ccccc4O)c3C2c2cccc(Cl)c2)cc1 (stereo not drawn)	62.5*	0.4	-0.767	0.7	35.0	·
COc1ccccc1CNC(=O)CNCC1CCCO1 (stereo not drawn)	-30.2	1.3	0.45	0.6	42.3	-0.391
N#Cc1c(NC(=O)CSc2nnnn2C2CCCCC2)sc2c1CCCC2	66.6*	0.3	-1.58	0.6	43.1	-0.583
CCOc1cc(C(c2c(C)[nH][nH]c2=O)c2c(C)[nH][nH]c2=O)ccc1OCc1ccc([N+](=O)[O-])cc1	33.5	0.7	1.12	0.4	60.0*	·
CCOC(=O)C1CCN(c2cc(=O)n(Cc3ccc(F)cc3)c(=O)[nH]2)CC1	25.6	0.7	-0.358	1.1	-5.4	-0.114
Cc1ccccc1Cc1c(C)nc2c(C(=O)NCc3ccco3)cnn2c1C	86.6*	0.1	3.02*	0.4	56.2*	1.64
O=C(Nc1ccccc1-c1nnc(SCc2ccccc2Cl)o1)c1ccccc1	55.0*	0.4	-0.993	0.9	5.0	·
Cn1c(CSc2nc3ccccc3s2)n[nH]c1=S	12.7	0.9	-0.0538	0.5	53.6*	-0.672
Cn1c(NC(=O)c2ccccc2)cc(=O)n(C)c1=O	13.9	0.9	-0.00814	1	0.5	0.241
CCOC(=O)c1cc(C(=O)OCC)c2ccccn2c1=O	13.8	0.9	0.166	1	2.6	·
CCOC(=O)C(Sc1ncnc2c1sc1nc(N3CCOCC3)c3c(c12)CCCC3)c1ccccc1 (stereo not drawn)	39.1	0.6	1.46	0.9	9.9	·
O=C(COC(=O)c1ccc(O)cc1)Nc1ccc(N2CCCCC2)cc1	73.6*	0.3	-0.75	0.4	64.0*	·
Cc1cc(NC(=O)COC(=O)[C@H](C)NC(=O)c2ccccc2)no1	6.7	0.9	-0.4	1	-2.0	·
COCCn1c(CN2CCN(c3cccc(Cl)c3)CC2)nc2c1c(=O)n(C)c(=O)n2C	76.7*	0.2	-0.0719	0.6	43.7	-3.54*
CC(C)(C)n1nnnc1C(c1cccs1)N(Cc1ccccc1)Cc1ccco1 (stereo not drawn)	52.8*	0.5	0.279	0.7	31.0	-0.996
COc1ccccc1OCC(=O)Nc1ccc(O)cc1C(=O)O	13.6	0.9	0.177	1.2	-19.5	-0.722
COc1ccc(CNc2nc3nc(C)c(Cl)c(=O)n3[nH]2)cc1OC	75.6*	0.2	-0.427	1.1	-14.0	·
COc1ccccc1NC(=O)c1cccc(S(=O)(=O)N2CCOCC2)c1	-0.5	1	-0.0372	1	3.0	0.769

Screening data: PubChem, several laboratories
